Compounds with a hit are over-represented: about 2.6% of the library has one in this group of screens.
Cruzain Triton = cruzain (T. cruzi) inhibition with detergent | P25779 | actives 0.43% (n = 200,000) | purified cruzain, Z-FR-AMC fluorescence, 0.01% Triton | Potency, µM, actives largely listed as inhibitors; note: nearly all actives have a fitted effect of over 40% in size
Target sequence (P25779 123-467 limits assumed): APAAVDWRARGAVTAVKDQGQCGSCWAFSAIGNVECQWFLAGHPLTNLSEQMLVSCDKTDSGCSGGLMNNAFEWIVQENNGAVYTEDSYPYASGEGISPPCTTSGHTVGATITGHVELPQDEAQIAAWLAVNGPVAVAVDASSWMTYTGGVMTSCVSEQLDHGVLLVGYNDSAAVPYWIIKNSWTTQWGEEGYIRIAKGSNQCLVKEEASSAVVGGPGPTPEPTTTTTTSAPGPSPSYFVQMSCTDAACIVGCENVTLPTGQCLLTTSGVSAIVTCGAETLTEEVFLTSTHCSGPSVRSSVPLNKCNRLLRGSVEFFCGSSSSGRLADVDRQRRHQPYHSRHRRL
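Detergent-containing arm of a paired screen for aggregation-based inhibition: 0.01% Triton X-100 present. Cruzain at 1.5 nM cleaved 2 uM Z-FR-AMC at pH 5.5 with 5 mM DTT; AMC fluorescence gain over 60 s measured activity.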
Cruzain noTriton = blocks cruzain activity in detergent-free assay. purified cruzain, Z-FR-AMC fluorescence, no detergent. Potency, µM, usual class: inhibitors. actives 2.3% (n = 200,000); note: nearly all actives have a fitted effect of over 40% in size
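Detergent-free condition (0.00005% Triton X-100) in acetate buffer pH 5.5 with DTT. 1.5 nM enzyme and compound were pre-mixed 15 min, then 2 uM Z-FR-AMC substrate added; reaction progress from fluorescence change between first and third reads (60 s).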
Of the large screens only hits and unclear results are named; the others gave an inactive call. Calls come from the whole dose curve; as a rule, active = well fitted curve in the direction sought with a large enough effect; inconclusive = small, poorly fitted or top-dose-only effect, or another doubt; inactive = no such curve, though single readings can be large; an effect the other way counts as inactive or inconclusive.

O=C(OC[C@@H]1O[C@@](O)(COC(=O)c2cccnc2)[C@H](OC(=O)c2cccnc2)[C@H]1OC(=O)c1cccnc1)c1cccnc1	none
CN(C)c1ccc(C(=S)N2CCN(c3ccccc3)CC2)cc1	none
C[C@@]1(C(NC(=O)c2cccs2)c2ccc(-c3ccccc3)cc2)C[C@H]1C1CCCCC1 (some centres not stated)	Cruzain noTriton 4µM
CCOc1ccc(NC(=O)Cn2c(C)cc3ccccc3c2=O)cc1	none
COC(=O)c1c(-c2ccccc2)csc1NC(=O)CSc1ncnc2sc(C)c(C)c12	Cruzain noTriton 6.3µM
COc1ccc2nc(-c3ccco3)c(-c3ccco3)nc2c1	Cruzain Triton 11.2µM, Cruzain noTriton 3.98µM
COc1ccc([N+](=O)[O-])cc1NC(=O)C(C)c1ccccc1 (configuration not stated)	none
CCOC(=O)CC1C(=O)NCCN1C(=O)c1cc2c(=O)n3cccc(C)c3nc2s1 (configuration not stated)	none
COc1ccc(/C=C/c2ccncc2)c2ccccc12	none
CCCn1c(SC(C(=O)Nc2cccc(OC)c2)c2ccccc2)nc2ccccc2c1=O (configuration not stated)	Cruzain noTriton 10µM
Nc1c2c(nc3sc4c(c13)CCCC4)CCCCCC2	Cruzain noTriton 25.1µM
CCC(C(=O)NC1CCCCC1)n1c(SCc2cccc(C)c2)nc2ccncc21 (configuration not stated)	Cruzain Triton 14µM, Cruzain noTriton inconclusive
CN(C)c1ccc(CN(Cc2ccco2)C(=O)c2ccc(C(C)(C)C)cc2)cc1	none
CC(=O)c1ccc(NC(=O)CN(C)S(=O)(=O)c2cc3c(cc2C)NC(=O)CO3)cc1	none
CC(CCN)(CCN)[N+](=O)[O-]	none
COc1cccc(Nc2ncc3nc(-c4ccccc4)c(=O)n(C)c3n2)c1	none
Cc1cccc(C)c1Nc1nnc(SCc2nc3ccccc3s2)s1	Cruzain noTriton 32µM
COc1ccc(NC(=O)c2ccc(NC(=O)CCS(=O)(=O)c3cccs3)cc2)cc1OC	Cruzain noTriton inconclusive
COc1ccccc1CNc1ccnc(-c2ccoc2)n1	none
COc1cccc(C2C3=C(N=c4s/c(=C\c5cccc(O)c5)c(=O)n42)c2ccccc2CC3)c1OC (configuration not stated)	Cruzain noTriton 10µM
O=C(Nc1ccc(NC(=O)c2ccc(S(=O)(=O)c3ccccc3)cc2)cc1)c1ccccc1	Cruzain noTriton 4µM
Cc1cccc(N2CCN(C(=O)c3ccc4c(Cl)c5c(nc4c3)CCCC5)CC2)c1C	none
CCCC1=C/C(=C/c2ccc(-c3ccccc3OC)o2)C(=O)O1	Cruzain noTriton inconclusive
CN1CCN(C2=C(Cl)C(=O)N(c3ccc(Cl)c(Cl)c3)C2=O)CC1	Cruzain Triton 2.8µM, Cruzain noTriton 2.5µM
CCOC(=O)c1c(NC(=O)CSc2c[nH]c3ccccc23)sc2c1CCCC2	Cruzain noTriton 25.1µM
Cc1ccccc1CCNC(=O)c1ccc2c(c1)c(C)c(C)n2Cc1ccccc1	Cruzain noTriton 20µM
COc1ccc(NC(=O)Cn2c(=O)n(Cc3ccco3)c(=O)c3sc4ccccc4c32)c(OC)c1	none
CN1CCN(c2ncnc3ccc(-c4cccnc4)cc23)CC1	none
CCOC(=O)N1CCN(C(=O)CSc2nc3c(cnn3-c3ccccc3)c(=O)[nH]2)CC1	none
Cc1cc(C)c2c(c1)/C(=N/NS(=O)(=O)c1ccccc1)CCC2	none
Cc1ccc(NC(=O)C2CCCN(C(=O)c3cnn(-c4ccccc4)c3-n3cccc3)C2)cc1 (configuration not stated)	none
O=C(NCc1cccc(F)c1)c1ccc2nc(CCc3ccccc3)oc2c1	none
CN1[C@@H]2CC[C@H]1CC(OC(=O)[C@@H](CO)c1ccccc1)C2 (some centres not stated)	none
COc1ccc(NS(=O)(=O)c2ccc(-n3nnc4ccccc43)c([N+](=O)[O-])c2)cc1	Cruzain noTriton inconclusive
O=C(O)c1cc(N/N=C/c2ccc3c(c2)OCCO3)ccc1Cl	none
COCCn1c(=O)c(C)nc2cnc(Oc3ccc(OC)cc3)nc21	none
Cc1ccc2nc(SCC(=O)Nc3ccc(F)c([N+](=O)[O-])c3)[nH]c2c1	Cruzain Triton 14µM, Cruzain noTriton inconclusive
Cc1[nH]c2ccccc2c1C(=O)CSc1nc2cc(S(=O)(=O)N3CCCCC3)ccc2o1	Cruzain noTriton 25µM
COc1ccc2cnoc(=O)c2c1OC	none
Cc1ccc(CSc2nc(-c3ccc(C(C)(C)C)cc3)nc3cc(=O)[nH]n23)cc1	none
N#C/C(=C\c1ccc(Cl)cc1)c1nc2ccccc2[nH]1	none
Cc1ccc2nc(-c3ccc(NS(=O)(=O)c4ccccc4)cc3)sc2c1	none
CCN(CC)c1ccc(C=C(c2nnnn2-c2ccc(C)cc2)c2nnnn2-c2ccc(C)cc2)cc1	Cruzain noTriton 32µM

Assay outcomes (PubChem)
